In the library only some 4.1% were active in any assay of this set; here they are far more common.
PolyA inh = polyadenylation inhibitors in yeast reporter cells, primary screen, luminescence, S. cerevisiae | S. cerevisiae SKY197-pL101 polyadenylation reporter, beta-gal luminescence; efflux-impaired pdr1/pdr3 knockout yeast; score 100 = 6 SD above DMSO | activity score, % at 12 µM | 0.02% of 300,000 active;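 active = lowest replicate activity score at least 50, where 100 means six control SD above control mean; inconclusive = lowest score under 50 but half or more replicates reach 50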;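 note: yeast exposed to compound for 9 h at 30 °C; higher score means more reporter readthrough which indicates perturbed polyadenylation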
M18AAP inhibitor = PfM18AAP inhibitors, malaria aminopeptidase, primary screen, biochemical, QFRET, recombinant enzyme | M18 aspartyl aminopeptidase (Plasmodium falciparum 3D7) | H-Glu-NHMec fluorogenic cleavage | inhibition, % at 7.35 µM | 1.2% of 290,000 active | AID 1822, 2009;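 active = inhibition above the campaign mean inhibition over all tested compounds plus 3 SD, cut at about 28% in these data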;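 note: 0% = plate median of test compound wells and 100% = 2 mM ZnCl2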
IDE inh = human IDE inhibitors in live cells, primary screen, fluorescence polarization, HEK cells, FAbetaB substrate | Insulin-degrading enzyme (Homo sapiens), P14735 | inhibition, % at 5.59 µM | FAbetaB cleavage | AID 434962, 2010 | 0.41% of 320,000 active;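 active = percent inhibition above the average of all tested compounds plus 3 SD, set per screening campaign, cut at about 16% in these data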;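 note: IDE supplied by intact live HEK cells; FP after avidin binding of uncleaved biotin substrate so inhibition keeps polarization high; 0% = DMSO wells and 100% = 60 µM reference IDE inhibitor Ii1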
CaV13 FRET inh = Primary screen for inhibitors of IQ motif and Ca2+-dependent inactivation inhibitor domain binding in CACNA1D, Förster resonance energy transfer in living cells, …. HEK cells, CFP/YFP FRET ICDI-IQ, plate reader, 10 min; percent FRET-ratio fall versus neutral wells. inhibition, % at 12.3 µM. 0.098% of 340,000 active. AID 743397;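 active = mean replicate inhibition of at least 30% and at least 1% of replicates passing that level; inconclusive = only one of the two criteria is met; inactive = neither criterion is met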;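 note: 0% = median of the neutral control wells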
ALR H2O2 inh = inhibitors of human ALR sulfhydryl oxidase, primary screen, biochemical, H2O2 detection, HRP-luminol luminescence, single point; FAD-linked sulfhydryl oxidase ALR (Homo sapiens), P55789; 3.8% of 290,000 active; inhibition, % (concentration not given with the values); purified ALR, DTT oxidation; AID 485317, 2010;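 active = mean replicate inhibition above about 79%, with every replicate also reaching it, limit read from the data; inconclusive = only one of the two criteria met; inactive = mean below limit and not every replicate reaching it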
Target sequence (P55789 whole entry, looked up): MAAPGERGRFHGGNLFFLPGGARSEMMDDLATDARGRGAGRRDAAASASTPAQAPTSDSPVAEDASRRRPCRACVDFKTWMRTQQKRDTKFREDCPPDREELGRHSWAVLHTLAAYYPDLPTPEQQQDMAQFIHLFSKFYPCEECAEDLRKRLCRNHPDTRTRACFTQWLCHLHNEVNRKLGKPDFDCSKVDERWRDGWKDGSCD
IDE cell activ = human IDE activators in live cells, primary screen, fluorescence polarization, HEK cells, FAbeta-B substrate. Insulin-degrading enzyme (Homo sapiens), P14735. FAbeta-B cleavage; 0% vehicle, 100% cell-free pure enzyme wells. activation, % at 5.96 µM. 0.073% of 340,000 active. AID 493087, 2011;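 active = activation above the mean of all tested compounds plus 3 SD, set per screening campaign, cut at about 17% in these data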
Starred values were filed as active, the others as inactive; ? = inconclusive; · = no result given; + = active, no number.

SMILES | PolyA inh | M18AAP inhibitor | IDE inh | CaV13 FRET inh | ALR H2O2 inh | IDE cell activ
O=C(Cn1cnc([N+](=O)[O-])c1)Nc1ccccc1C(F)(F)F | -1.8 | -10.9 | -0.4 | -3.0 | -1.2 | -2.1
CN(C)C=Nc1ccc(Cl)c(Cl)c1 | -8.0 | -1.7 | 1.7 | -5.9 | 0.5 | 3.4
CC(C(=O)O)N1C(=O)/C(=C/C=C/c2ccco2)SC1=S (centres undefined) | 28.8 | 17.8 | 0.1 | -5.0 | 97.3* | -6.1
Cc1ccc(-c2nc(CSCC(=O)NCCCN3CCOCC3)c(C)o2)cc1 | 20.9 | -9.8 | 3.0 | -6.4 | 97.4* | -2.9
Cc1ccc(S(=O)(=O)NN2C(=O)/C(=C/c3cccnc3)SC2=S)cc1 | -16.6 | 6.0 | 2.9 | -4.9 | 96.1* | -0.9
COc1cccc(CC2(CO)CCCN(Cc3cn[nH]c3-c3cc(C)ccc3C)C2)c1 (centres undefined) | 0.2 | -3.4 | -2.4 | -0.8 | -3.8 | 1.3
Nc1ccc2nc(-c3ccccc3)cnc2c1 | 2.3 | · | -1.1 | + | -49.2 | -3.0
Cc1cccc(Nc2c(-c3ccc(N4CCOCC4)cc3)nc3ncccn23)c1 | -10.6 | -0.9 | -1.8 | -7.5 | 94.8* | -4.6
Cc1ccc(C)c(NC(=O)CCC(=O)N/N=C/c2ccc3c(c2)OCO3)c1 | -5.2 | 1.1 | 3.6 | -6.7 | -6.2 | -6.8
C#CCOCCOCCOCCNc1nc(N2CCN(C(=O)CCCCCCCCCCNC(=O)[C@H](CO)n3cc(CCCSC)nn3)CC2)nc(N2CCN(C(=O)CCCCCCCCCCNC(=O)[C@H](CCCCN)n3cc(CCO)nn3)CC2)n1 | · | · | 5.4 | -6.2 | -10.6 | 22.2*
COc1cc(F)ccc1-c1csc(C(O)c2ccc(F)cc2)n1 (centres undefined) | · | · | · | -10.1 | · | ·
Fc1ccc(CN2C3=NCCN3c3ccccc32)cc1 | 14.6 | 3.7 | 3.3 | -2.1 | 95.0* | 0.2
CCCCCCCC(=O)N1c2ccccc2NC(=O)C1CC(=O)Nc1ccc(C(=O)O)cc1 (centres undefined) | -3.5 | 3.0 | 2.5 | -2.7 | -2.9 | 8.0
Cc1cc(C(F)(F)F)nc(NNc2nc(C)cc(C(F)(F)F)n2)n1 | · | · | · | -5.5 | · | ·
CC(C)NC(=O)c1ccc2c(=O)n(CC3CCCO3)c(=S)[nH]c2c1 (centres undefined) | 6.1 | -0.7 | -5.0 | -7.4 | 27.3 | 2.2
COCCNc1nnc(SCC(=O)c2c[nH]c3ccccc23)s1 | -5.8 | 13.7 | -4.7 | -20.4 | · | 0.3
O=c1cnnc(Nc2ccc(Nc3ccccc3)cc2)[nH]1 | 7.0 | 15.4 | -6.3 | -4.1 | 100.1* | -1.9
Cc1ccc(CN2CCN(C(=O)CCC(=O)Nc3nnc(C(C)C)s3)CC2)c(C)c1 | 8.8 | -1.6 | 10.2 | -4.2 | -6.6 | -7.3
CC1CCCC/C1=N\NC(=S)Nc1cccnc1 (centres undefined) | 13.3 | 18.4 | 3.6 | 13.7 | 97.7* | 3.0
COc1ccc(N2CCN(C(=O)CS(=O)Cc3nc(-c4ccc(OC)c(OC)c4)oc3C)CC2)cc1 (centres undefined) | 2.8 | 5.6 | -1.5 | -6.1 | -1.7 | 3.7
CCCS(=O)(=O)NC(=O)C1(C)CCCN(C(=O)c2cccc(OC(F)(F)F)c2)C1 (centres undefined) | · | · | · | -4.7 | · | ·
O=C(Nc1ccc(CN2CCOCC2)cc1)c1ccco1 | 9.7 | -1.5 | 3.5 | -3.7 | 76.7* | 3.8
CC1CN2C(c3ccc(Cl)cc3)=CSC2=N1 (centres undefined) | 2.5 | 9.8 | -0.7 | 0.2 | 99.3* | -1.3
NS(=O)(=O)c1ccc(Sc2nc3ccccc3s2)c([N+](=O)[O-])c1 | 1.5 | 5.7 | 0.7 | -18.3 | 98.4* | 3.9
CN(C)c1ccc(Nc2cc(Cl)ncn2)cc1 | -23.0 | -25.1 | -3.2 | -0.9 | 99.5* | 8.3
Cc1cc(C)[n+](-c2ccc(F)cc2)c2[nH]c(=O)[nH]c(=O)c12 | 5.6 | -2.1 | -0.6 | -5.1 | -3.6 | -1.2

Compound activity from PubChem BioAssay.
